# Rango release inh: qHTS Assay for Inhibitors of RanGTP induced Rango (Ran-regulated importin-beta cargo) - Importin beta complex dissociation; Snurportin-1 (Homo sapiens) + GTP-binding nuclear protein Ran (Homo sapiens) + Importin …; Biochemical FRET Rango-importin beta, RanGTP-induced dissociation; Potency, µM (top dose mostly 46.1 µM), for the others: top-dose activity change, negative = inhibition; hit rate 0.071% among 340,000; calls by dose curve; note: % of control where 0% means no effect; nearly all actives have a fitted effect of over 45% in size
#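 Recombinant Rango FRET biosensor (EYFP–snurportin 1 IBB–cerulean CFP10) at 0.1 uM premixed with 0.25 uM importin beta in PBS, 1 mM DTT, 0.02% Tween-20, 0.1% BSA. Compound added 5 min; RanGTP-RCC1 (0.6 uM Ran, 2 mM GTP, 0.2 uM RCC1) then triggers release, read at 45 min.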
# ELG1 repair inh: qHTS screen for small molecules that inhibit ELG1-dependent DNA repair in human embryonic kidney (HEK293T) cells expressing luciferase-tagged ELG1. HEK293T ELG1-luciferase reporter, luminescence, 16 h; DNA damage induced by 5-fluorouridine. Potency, µM (top dose mostly 46.1 µM), for the others: at the highest dose activity change, negative = inhibition, most hits filed as inhibitors. hit rate 2.3% among 330,000; note: % is set by controls: 0 for no effect and ±100 for the full control effect; nearly all actives have a fitted effect of over 55% in size
#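 Step one: seed 2,000 cells per well. Step two: pin-transfer compound or DMSO alongside 5-fluorouridine. Step three: incubate 16 hr, 37 °C, 5% CO2. Step four: add ONE-Glo, wait 30 min, read luminescence.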
# PKM2 act: qHTS Assay for Activators of Human Muscle isoform 2 Pyruvate Kinase; Pyruvate kinase PKM (Homo sapiens), P14618; purified PKM2, Kinase-Glo ATP luminescence, activation; response scale: 0% is enzyme alone, no compound; Potency, µM (doses to about 57.5 µM), inactives show top-dose activation, usual class: activators; hit rate 0.34% among 260,000; AID 1631, 2009; note: % is set by controls: 0 for no effect and ±100 for the full control effect; nearly all actives have a fitted effect of over 55% in size
#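 hPK-M2, >95% pure; 0.1 mM ADP / 0.5 mM PEP final; imidazole pH7.2 buffer w/ 7 mM MgCl2, 50 mM KCl; 1 h RT; Kinase-Glo lum. Intermediate enzyme activity for dual inhibitor/activator qHTS.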
# Tb PGK inh: qHTS Assay to Find Inhibitors of Phosphoglycerate Kinase | PGK/GAPDH coupled, Kinase-Glo luminescence, 60 min | Potency, µM (highest dose often 57.5 µM), without a hit: at the top dose activity change, negative = inhibition, actives largely listed as inhibitors | hit rate 0.043% among 380,000 | AID 602233, 2012; note: % is set by controls: 0 for no effect and ±100 for the full control effect; nearly all actives have a fitted effect of over 60% in size
#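 Recombinant glycosomal PGK reaction used 1,3-bisphosphoglycerate generated in-well by GAPDH (100nM final) in 100mM TEA pH 7.6, 5mM MgCl2, 0.01% Tween-20. After 60 minutes at room temperature, ATP was read by Kinase-Glo Plus luminescence end-point.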
# Tb PFK block: qHTS Assay to Find Inhibitors of T. brucei phosphofructokinase; ATP-dependent 6-phosphofructokinase (Trypanosoma brucei brucei), O15648; T. brucei PFK, ADP-Glo luminescence; Potency, µM (series often up to 57.5 µM), inactives show at the top dose activity, negative = inhibition, most hits filed as inhibitors; hit rate 0.17% among 330,000; AID 485367, 2010;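 note: 0% = uninhibited 1x PFK enzyme wells and -100% = no-enzyme wells; nearly all actives have a fitted effect of over 60% in size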
#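 ADP-Glo luminescence quantified ADP after 45 min at room temperature, with 1.25 nM T. brucei PFK, 0.1 mM ATP and 0.5 mM fructose-6-phosphate in pH 8.0 TEA buffer. qHTS titrations up to 57 µM; curves classified by quality.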
# Rango complex inh: qHTS Assay for Inhibitors of Rango (Ran-regulated importin-beta cargo) - Importin beta complex formation; hit rate 0.031% among 340,000; Importin subunit beta-1 (Homo sapiens), Q14974; Potency, µM (top dose mostly 92.2 µM), without a hit: top-dose inhibition of complex formation; Rango CFP/YFP FRET sensor + importin beta, 45 min; AID 540263, 2011; calls by dose curve;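 note: 0% = DMSO wells and 100% = buffer wells lacking importin beta; nearly all actives have a fitted effect of over 15% in size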
# Target sequence (Q14974 whole entry, looked up): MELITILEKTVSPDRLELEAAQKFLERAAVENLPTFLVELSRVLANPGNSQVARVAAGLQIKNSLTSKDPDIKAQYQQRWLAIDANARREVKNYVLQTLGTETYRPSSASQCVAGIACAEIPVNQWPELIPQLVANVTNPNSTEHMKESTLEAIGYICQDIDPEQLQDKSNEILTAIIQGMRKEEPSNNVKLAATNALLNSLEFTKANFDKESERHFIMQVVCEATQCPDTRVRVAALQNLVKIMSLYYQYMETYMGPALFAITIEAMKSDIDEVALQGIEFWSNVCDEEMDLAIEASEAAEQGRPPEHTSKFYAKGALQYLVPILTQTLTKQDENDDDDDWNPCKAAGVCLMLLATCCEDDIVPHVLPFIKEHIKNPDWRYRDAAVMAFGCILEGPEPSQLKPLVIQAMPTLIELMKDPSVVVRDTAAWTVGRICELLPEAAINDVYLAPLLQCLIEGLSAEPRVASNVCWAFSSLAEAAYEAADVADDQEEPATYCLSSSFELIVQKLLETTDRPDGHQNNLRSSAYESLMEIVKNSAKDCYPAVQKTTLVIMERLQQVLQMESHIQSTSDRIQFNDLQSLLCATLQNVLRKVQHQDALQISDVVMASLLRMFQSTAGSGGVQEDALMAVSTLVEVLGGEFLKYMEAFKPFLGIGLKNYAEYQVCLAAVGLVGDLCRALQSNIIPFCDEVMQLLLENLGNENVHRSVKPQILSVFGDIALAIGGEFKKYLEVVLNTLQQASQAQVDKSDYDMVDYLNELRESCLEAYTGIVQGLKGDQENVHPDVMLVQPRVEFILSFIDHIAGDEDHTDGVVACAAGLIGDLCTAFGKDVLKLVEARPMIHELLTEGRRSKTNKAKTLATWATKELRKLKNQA
#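 Inhibition scored from the CFP 486 nm/YFP 530 nm FRET ratio 45 min after adding 0.125 microM importin beta to 50 nM Rango biosensor preincubated 5 min with compound (room temperature, PBS with DTT, Tween-20, BSA). No-importin wells as positive control.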
# ELG1 FLuc counter: qHTS screen for small molecules that inhibit ELG1-dependent DNA repair: Hit Confirmation in Cell-Based Luciferin Assay; shares compounds with ELG1 repair inh; cell-free firefly luciferase luminescence counter-screen, ViewLux; Potency, µM (top dose mostly 46.1 µM), without a hit: top-dose activity change, negative = inhibition, hits mostly inhibitors; hit rate 3% among 350; AID 624247, 2012; note: % is set by controls: 0 for no effect and ±100 for the full control effect
# ELG1 Luc conf: HTS assay for small molecules that inhibit ELG1-dependent DNA repair in human embryonic kidney (HEK293T) cells expressing luciferase-tagged ELG1: Hit Confirmation; shares compounds with ELG1 repair inh; HEK293T ELG1-luciferase levels, luminescence; cells co-treated with 5-fluorouridine; Potency, µM (highest dose often 46.1 µM), without a hit: at the top dose activity change, negative = inhibition, actives largely listed as inhibitors; hit rate 68% among 670; note: % is set by controls: 0 for no effect and ±100 for the full control effect; nearly all actives have a fitted effect of over 55% in size
# ELG1 MMS Luc: confirmation of human ELG1 repair inhibitors, MMS stimulated; HEK293T luciferase-tagged ELG1 level, MMS stimulated; AID 624249; hit rate 53% among 670; shares compounds with ELG1 repair inh; Potency, µM (highest dose often 46.1 µM), inactives show top-dose activity change, negative = inhibition, usual class: inhibitors; note: % is set by controls: 0 for no effect and ±100 for the full control effect; nearly all actives have a fitted effect of over 60% in size
# ELG1 5-FU: qHTS screen for small molecules that inhibit ELG1-dependent DNA repair: Hit Confirmation with 5FU Viability; shares compounds with ELG1 repair inh; cell viability with 5-FU, ELG1-dependent repair; Potency, µM (top dose mostly 46.1 µM), inactives show top-dose activity change, negative = viability loss, actives largely listed as cytotoxic; 670 tested, under 10 active; AID 624250, 2012;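 note: ELG1-luc HEK293T cells cotreated with 5-fluorouridine at 10 µM final; viability measured 16 h after compound addition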
# ELG1 MMS viab: qHTS screen for small molecules that inhibit ELG1-dependent DNA repair: Hit Confirmation with MMS Viability; shares compounds with ELG1 repair inh; Cell viability with MMS, ELG1-dependent DNA repair; Potency, µM (highest dose often 46.1 µM), without a hit: at the top dose activity change, negative = viability loss, usual class: cytotoxic; hit rate 33% among 670;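 note: ELG1-luc HEK293T cells co-treated with 10 µM MMS; viability read 16 h after compound addition; % is set by controls: 0 for no effect and ±100 for the full control effect; nearly all actives have a fitted effect of over 60% in size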
# Cell viab unstim: qHTS screen for small molecules that inhibit ELG1-dependent DNA repair: Hit Confirmation with Unstimulated Viability Assay; shares compounds with ELG1 repair inh; cell viability counter-screen, unstimulated, luminescence; Potency, µM (series often up to 45.9 µM), for inactives: at the highest dose activity change, negative = loss of viability, actives largely listed as cytotoxic; hit rate 8% among 900;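 note: compound exposure lasted 16 hours before reading; % is set by controls: 0 for no effect and ±100 for the full control effect; nearly all actives have a fitted effect of over 55% in size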
# FLuc biochem: qHTS screen for small molecules that inhibit ELG1-dependent DNA repair: Hit Confirmation in Biochemical Luciferin Assay; AID 624253, 2012; shares compounds with ELG1 repair inh; hit rate 10% among 350; Potency, µM (series often up to 57.5 µM), for inactives: at the highest dose activity, negative = inhibition, most hits filed as inhibitors; purified firefly luciferase, luminescence counter-screen; note: % is set by controls: 0 for no effect and ±100 for the full control effect
# * hit, by the source's call; i = inactive; ? = inconclusive; nt = not tested or not shown. The list is not random: actives were taken first. Their share in the collection is about 2.4%. Unless noted, calls come from the whole dose curve; as a rule, active = well fitted curve in the direction sought with a large enough effect; inconclusive = small, poorly fitted or top-dose-only effect, or another doubt; inactive = no such curve, though single readings can be large; an effect the other way counts as inactive or inconclusive. Potency is the fitted concentration of half-maximal effect.
SMILES,Rango release inh,ELG1 repair inh,PKM2 act,Tb PGK inh,Tb PFK block,Rango complex inh,ELG1 Luc conf,ELG1 MMS Luc,ELG1 5-FU,ELG1 MMS viab,Cell viab unstim,others
COc1ccc(-c2nnc(SC(C)C(=O)Nc3cccc(Cl)c3)o2)cc1 (stereo not drawn),10%,?,22%,0%,-1%,0%,nt,nt,nt,nt,1%,
Clc1ccccc1C1=Nn2c(nnc2-c2ccncc2)SC1,12%,4.6µM*,3%,-7%,9%,1%,3.2µM*,6.3µM*,13%,-1%,-7%,ELG1 FLuc counter=?;FLuc biochem=-6%
CCOC(=O)C1CC(c2ccccc2)=NN1c1ccccc1 (stereo not drawn),nt,nt,nt,-8%,nt,nt,nt,nt,nt,nt,nt,
CCCN1C(=O)/C(=C/c2ccc3c(c2)OCO3)NC1=S,?,?,3%,-2%,2%,?,nt,nt,nt,nt,nt,
O=C(NN=Cc1ccccc1)NN=Cc1ccccc1,2%,nt,nt,4%,nt,1%,nt,nt,nt,nt,nt,
CCOc1cc(C(=O)N2CCc3c([nH]c4ccccc34)C2c2ccccc2)cc(OCC)c1OCC (stereo not drawn),nt,nt,nt,11%,nt,nt,nt,nt,nt,nt,nt,
Cc1cc(C(=O)COc2ccccc2C(N)=O)c(C)n1CC1CCCO1 (stereo not drawn),-11%,?,6%,-6%,7%,-2%,?,1µM*,-2%,1.3µM*,?,
Cc1ccc(NC(=O)CSc2nc3nc(C)c(Cc4ccccc4)c(C)n3n2)cc1,nt,nt,nt,9%,nt,nt,nt,nt,nt,nt,nt,
CC(C)n1cnc2c(NCc3ccccc3)cc(N[C@H](C)CO)cc21,?,4.1µM*,nt,-14%,-5%,?,7.9µM*,0.44µM*,16µM*,0.71µM*,8.9µM*,
O=C(CC1OC(=O)c2ccccc21)Nc1cc(Cl)ccc1N1CCOCC1 (stereo not drawn),26%,4.1µM*,nt,5%,-3%,3%,?,-1%,4%,2%,-7%,
COc1ccc(/C=C/c2ccc3ccccc3n2)c(OC)c1,nt,nt,nt,nt,nt,nt,nt,nt,nt,nt,-25%,ELG1 FLuc counter=-9%;FLuc biochem=?
CC(C)c1nc2sc3c(=O)n(N)cnc3c2c2c1COC(C)(C)C2,0%,7%,-4%,1%,6%,-2%,?,-5%,?,3%,2%,ELG1 FLuc counter=-2%;FLuc biochem=-3%
COc1cccc(NC(=O)COC(=O)c2sccc2C)c1,-1%,?,nt,-8%,7%,1%,nt,nt,nt,nt,-4%,
Fc1ccccc1CNc1ncnc2sccc12,-9%,2.9µM*,8%,-8%,-4%,-5%,?,4.4µM*,-3%,3.1µM*,?,
O=c1c2c(-c3ccccc3)csc2ncn1/N=C/c1c2ccccc2cc2ccccc12,?,?,-3%,i,-1%,?,nt,nt,nt,nt,nt,
COc1ccc(OCC(=O)NNC(=O)c2cccc(S(=O)(=O)N(C)C)c2)cc1,9%,18%,11%,-3%,0%,1%,nt,nt,nt,nt,nt,
Cc1nn(CC(=O)N(C)C2CCS(=O)(=O)C2)c(C)c1S(=O)(=O)N(C)C (stereo not drawn),-4%,14%,nt,-3%,-3%,1%,nt,nt,nt,nt,nt,
O=C(CSc1nc2ccc(NC(=O)CSc3nnnn3Cc3ccccc3)cc2s1)Nc1ccccc1,2%,4.6µM*,19%,9%,-5%,0%,?,7.9µM*,-2%,13µM*,?,
CC(=O)Cn1ncc(N2CCCCC2)c(Cl)c1=O,-7%,?,0%,nt,0%,3%,nt,nt,nt,nt,nt,
